The record followed here is paper PMC7862700, “An all-to-all approach to the identification of sequence-specific readers for epigenetic DNA modifications on cytosine”.

Common to all, as to assay: DAPPL (digital affinity profiling via proximity ligation, sequencing); 10 mM Tris-HCl pH 7.5, 50 mM NaCl, 1 mM DTT, 4% glycerol, room temperature, 30 min; GST-TFs on glutathione beads, 16-mer random dsDNA library, 0.1% formaldehyde crosslink after washing; high values mean tight binding
What all share (conditions): protein: recombinant; tags: N-terminal GST; dsDNA, one strand shown

For one experiment, the target named is T1, FLI1 (Homo sapiens, UniProt Q01543 1-452).
T1 sequence: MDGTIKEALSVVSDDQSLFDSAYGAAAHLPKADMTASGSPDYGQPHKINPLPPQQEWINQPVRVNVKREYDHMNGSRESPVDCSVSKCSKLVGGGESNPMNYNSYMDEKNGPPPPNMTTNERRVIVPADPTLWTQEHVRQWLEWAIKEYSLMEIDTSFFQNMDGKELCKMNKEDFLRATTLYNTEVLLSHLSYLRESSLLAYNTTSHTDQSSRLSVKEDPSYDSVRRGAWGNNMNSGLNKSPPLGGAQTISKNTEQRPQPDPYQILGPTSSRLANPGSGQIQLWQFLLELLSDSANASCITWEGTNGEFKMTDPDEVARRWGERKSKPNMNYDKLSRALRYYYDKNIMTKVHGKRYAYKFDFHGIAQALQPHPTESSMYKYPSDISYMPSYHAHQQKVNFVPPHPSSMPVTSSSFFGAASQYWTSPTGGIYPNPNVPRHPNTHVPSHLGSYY
The method, boiled down: (§1)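 After expression in yeast as GST fusions, human transcription factors were bound to glutathione beads, DNA-barcoded and mixed with a tag-only sample. The pools were incubated with 200 nmole of a 16-mer random double-stranded DNA library in Tris/NaCl/DTT/glycerol buffer (30 min, room temperature), washed and crosslinked with 0.1% formaldehyde. Proximity ligation with BsaI/T4 ligase ran for 1 h at 37 °C, before PCR amplification and sequencing on an Illumina NextSeq500. Binding signal is a hexamer's read frequency for a factor divided by its frequency for the tag-only sample.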

The next experiment deals with T2, ELK1 (Homo sapiens, UniProt P19419 1-428).
T2 sequence: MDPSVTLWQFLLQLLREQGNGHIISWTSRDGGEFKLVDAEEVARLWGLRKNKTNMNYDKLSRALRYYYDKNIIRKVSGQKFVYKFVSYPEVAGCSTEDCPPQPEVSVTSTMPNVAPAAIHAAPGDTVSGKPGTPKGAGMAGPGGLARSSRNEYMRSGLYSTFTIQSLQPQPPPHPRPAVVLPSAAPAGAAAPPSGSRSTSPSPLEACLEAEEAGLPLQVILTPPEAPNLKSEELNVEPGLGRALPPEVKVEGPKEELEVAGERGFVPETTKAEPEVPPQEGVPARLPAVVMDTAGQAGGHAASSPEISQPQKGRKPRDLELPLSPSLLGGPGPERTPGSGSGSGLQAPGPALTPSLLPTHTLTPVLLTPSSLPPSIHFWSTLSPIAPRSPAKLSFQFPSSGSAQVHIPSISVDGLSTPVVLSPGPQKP
The method, boiled down:
as §1

A further experiment addresses T3, GABPA (Homo sapiens, UniProt Q06546 1-454).
T3 sequence: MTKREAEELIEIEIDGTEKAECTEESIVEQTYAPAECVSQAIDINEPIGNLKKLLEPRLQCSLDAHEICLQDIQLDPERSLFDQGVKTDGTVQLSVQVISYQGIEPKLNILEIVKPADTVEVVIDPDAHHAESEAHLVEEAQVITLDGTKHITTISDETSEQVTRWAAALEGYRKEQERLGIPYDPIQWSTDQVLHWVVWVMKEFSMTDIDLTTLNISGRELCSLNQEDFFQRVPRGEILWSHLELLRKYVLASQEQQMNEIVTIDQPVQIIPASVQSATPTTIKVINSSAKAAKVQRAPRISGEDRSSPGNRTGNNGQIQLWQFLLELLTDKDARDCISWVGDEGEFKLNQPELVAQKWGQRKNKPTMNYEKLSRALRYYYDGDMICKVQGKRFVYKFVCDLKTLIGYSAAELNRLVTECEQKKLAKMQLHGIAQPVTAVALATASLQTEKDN
The method, boiled down: as §1

The target in a further experiment is T4, ERG (Homo sapiens, UniProt P11308 1-479).
T4 sequence: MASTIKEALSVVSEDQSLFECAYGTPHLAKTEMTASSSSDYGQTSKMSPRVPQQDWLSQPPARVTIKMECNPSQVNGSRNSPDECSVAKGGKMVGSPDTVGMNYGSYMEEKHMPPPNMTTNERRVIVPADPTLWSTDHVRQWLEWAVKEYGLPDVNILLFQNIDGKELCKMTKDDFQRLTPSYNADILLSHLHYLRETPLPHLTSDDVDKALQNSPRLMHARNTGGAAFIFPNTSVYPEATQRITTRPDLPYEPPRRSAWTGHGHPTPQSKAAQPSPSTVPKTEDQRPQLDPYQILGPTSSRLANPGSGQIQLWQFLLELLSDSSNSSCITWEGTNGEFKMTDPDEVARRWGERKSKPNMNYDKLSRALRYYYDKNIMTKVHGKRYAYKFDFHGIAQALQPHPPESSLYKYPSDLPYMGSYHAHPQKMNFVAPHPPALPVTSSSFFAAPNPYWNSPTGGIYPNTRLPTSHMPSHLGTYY
The method, boiled down:
as §1

The next experiment deals with ELF1 (Homo sapiens, UniProt P32519 1-619). The method, boiled down: as §1
Sequence of ELF1 (P32519 whole entry): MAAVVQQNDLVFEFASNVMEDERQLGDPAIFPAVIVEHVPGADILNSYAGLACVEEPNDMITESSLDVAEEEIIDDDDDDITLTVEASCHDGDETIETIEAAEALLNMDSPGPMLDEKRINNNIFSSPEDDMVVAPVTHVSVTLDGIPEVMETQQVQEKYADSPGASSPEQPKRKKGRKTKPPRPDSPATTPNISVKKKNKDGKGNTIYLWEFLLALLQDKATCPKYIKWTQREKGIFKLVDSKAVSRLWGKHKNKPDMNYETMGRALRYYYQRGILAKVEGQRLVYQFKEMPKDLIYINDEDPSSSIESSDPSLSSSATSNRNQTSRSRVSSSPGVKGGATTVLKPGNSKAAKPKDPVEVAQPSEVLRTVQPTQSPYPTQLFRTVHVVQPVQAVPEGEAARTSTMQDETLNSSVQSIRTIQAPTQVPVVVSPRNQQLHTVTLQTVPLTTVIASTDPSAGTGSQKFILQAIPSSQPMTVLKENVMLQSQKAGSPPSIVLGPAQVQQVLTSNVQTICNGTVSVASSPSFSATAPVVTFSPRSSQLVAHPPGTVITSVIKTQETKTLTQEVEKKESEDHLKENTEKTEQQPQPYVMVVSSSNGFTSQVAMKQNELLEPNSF
The next experiment concerns the target T5, EHF (Homo sapiens, UniProt Q9NZC4 1-300).
T5 sequence: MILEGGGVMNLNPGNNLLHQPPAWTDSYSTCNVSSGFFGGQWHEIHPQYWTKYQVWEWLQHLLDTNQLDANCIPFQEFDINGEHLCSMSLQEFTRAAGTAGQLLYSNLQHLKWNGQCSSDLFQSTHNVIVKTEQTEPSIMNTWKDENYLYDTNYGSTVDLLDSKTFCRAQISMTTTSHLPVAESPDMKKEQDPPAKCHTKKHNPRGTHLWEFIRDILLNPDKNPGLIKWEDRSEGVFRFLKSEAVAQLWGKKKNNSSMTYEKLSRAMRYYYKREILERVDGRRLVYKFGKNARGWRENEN
Summed up:
as §1

The target in another experiment is SPI1 (Homo sapiens, UniProt P17947 1-270). The method, boiled down:
as §1

The target in a further experiment is SPIB (Homo sapiens, UniProt Q01892 1-262). The method, boiled down:
as §1

A further experiment has as its target T6, ELK3 (Homo sapiens, UniProt P41970 1-407).
T6 sequence: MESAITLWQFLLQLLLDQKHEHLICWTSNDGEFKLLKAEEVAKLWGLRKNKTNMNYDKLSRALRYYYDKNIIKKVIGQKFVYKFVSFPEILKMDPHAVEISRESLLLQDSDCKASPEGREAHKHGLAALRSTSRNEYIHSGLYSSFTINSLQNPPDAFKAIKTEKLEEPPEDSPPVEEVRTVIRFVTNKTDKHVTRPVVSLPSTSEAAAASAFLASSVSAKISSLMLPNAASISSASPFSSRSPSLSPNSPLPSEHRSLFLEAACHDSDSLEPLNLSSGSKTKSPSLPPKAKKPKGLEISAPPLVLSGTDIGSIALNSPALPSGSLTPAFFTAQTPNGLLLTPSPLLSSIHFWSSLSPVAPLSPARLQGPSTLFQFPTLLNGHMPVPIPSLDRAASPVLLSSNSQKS
The method, boiled down:
as §1

In the next experiment the target is T7, FEV (Homo sapiens, UniProt Q99581 1-238).
T7 sequence: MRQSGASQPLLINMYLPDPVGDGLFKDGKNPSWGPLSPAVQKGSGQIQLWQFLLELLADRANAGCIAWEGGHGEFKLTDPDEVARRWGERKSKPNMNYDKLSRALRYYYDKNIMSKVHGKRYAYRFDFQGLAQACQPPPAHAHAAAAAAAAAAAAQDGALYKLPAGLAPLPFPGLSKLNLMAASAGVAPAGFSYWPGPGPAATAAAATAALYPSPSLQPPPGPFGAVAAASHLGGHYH
Summed up: as §1

Another experiment concerns the target ETV5 (Homo sapiens, UniProt P41161 1-510). Summed up:
as §1

In the next experiment the target is T8, SPIC (Homo sapiens, UniProt Q8N5J4 1-248).
T8 sequence: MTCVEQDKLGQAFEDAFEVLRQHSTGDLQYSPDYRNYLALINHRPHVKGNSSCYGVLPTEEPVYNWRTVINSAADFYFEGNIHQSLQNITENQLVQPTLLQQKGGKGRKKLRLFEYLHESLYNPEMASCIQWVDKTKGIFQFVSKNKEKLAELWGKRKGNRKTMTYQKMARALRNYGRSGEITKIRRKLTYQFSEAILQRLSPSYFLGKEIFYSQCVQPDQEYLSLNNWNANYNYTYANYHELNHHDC
Summed up: as §1

In the next experiment the target is ELF4 (Homo sapiens, UniProt Q99607 1-663). Summed up:
as §1

For a further experiment, the target named is ETV1 (Homo sapiens, UniProt P50549 1-477). Summed up:
as §1

In another experiment the target is T9, ERF (Homo sapiens, UniProt P50548 1-548).
T9 sequence: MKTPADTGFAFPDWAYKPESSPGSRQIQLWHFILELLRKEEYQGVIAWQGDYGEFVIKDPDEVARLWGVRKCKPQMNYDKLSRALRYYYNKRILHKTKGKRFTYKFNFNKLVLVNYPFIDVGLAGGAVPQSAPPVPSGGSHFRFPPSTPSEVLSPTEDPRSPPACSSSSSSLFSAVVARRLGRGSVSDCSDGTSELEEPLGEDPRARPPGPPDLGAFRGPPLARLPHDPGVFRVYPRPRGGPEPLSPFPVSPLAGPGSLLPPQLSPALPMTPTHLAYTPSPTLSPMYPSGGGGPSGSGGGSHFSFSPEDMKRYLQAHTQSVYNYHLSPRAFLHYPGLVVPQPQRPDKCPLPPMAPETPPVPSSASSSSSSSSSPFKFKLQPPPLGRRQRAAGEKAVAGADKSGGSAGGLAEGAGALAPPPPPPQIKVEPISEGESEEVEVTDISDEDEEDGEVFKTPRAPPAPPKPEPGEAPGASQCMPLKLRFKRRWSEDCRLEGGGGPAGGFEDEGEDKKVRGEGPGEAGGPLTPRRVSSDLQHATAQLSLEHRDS
The method, boiled down:
as §1

A further experiment has as its target T10, ETV3L (Homo sapiens, UniProt Q6ZN32 1-361).
T10 sequence: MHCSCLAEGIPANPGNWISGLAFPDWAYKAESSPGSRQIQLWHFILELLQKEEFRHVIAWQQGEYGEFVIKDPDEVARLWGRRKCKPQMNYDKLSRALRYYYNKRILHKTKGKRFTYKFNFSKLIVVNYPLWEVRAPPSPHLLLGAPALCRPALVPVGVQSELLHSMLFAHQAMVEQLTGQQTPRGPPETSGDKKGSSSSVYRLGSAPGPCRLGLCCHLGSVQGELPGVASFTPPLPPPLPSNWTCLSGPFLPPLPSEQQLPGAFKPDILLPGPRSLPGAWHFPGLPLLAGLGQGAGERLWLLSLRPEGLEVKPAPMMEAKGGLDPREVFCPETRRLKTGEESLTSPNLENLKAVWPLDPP
Summed up:
as §1

The next experiment has as its target T11, ETS2 (Homo sapiens, UniProt P15036 1-469).
T11 sequence: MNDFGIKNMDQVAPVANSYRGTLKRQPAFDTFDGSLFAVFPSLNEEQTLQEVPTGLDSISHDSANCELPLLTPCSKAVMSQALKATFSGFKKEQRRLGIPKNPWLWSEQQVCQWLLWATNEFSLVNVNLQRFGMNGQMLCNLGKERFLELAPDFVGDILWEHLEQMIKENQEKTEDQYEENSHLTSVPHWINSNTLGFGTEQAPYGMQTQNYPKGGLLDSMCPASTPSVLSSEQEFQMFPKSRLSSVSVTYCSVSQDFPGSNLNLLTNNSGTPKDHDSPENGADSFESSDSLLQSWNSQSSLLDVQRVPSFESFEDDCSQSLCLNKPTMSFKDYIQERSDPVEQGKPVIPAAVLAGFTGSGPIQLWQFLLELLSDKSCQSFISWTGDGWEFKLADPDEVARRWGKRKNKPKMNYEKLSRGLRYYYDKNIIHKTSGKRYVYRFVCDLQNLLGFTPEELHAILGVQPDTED
The method, boiled down: as §1

The target in a further experiment is T12, ELF5 (Homo sapiens, UniProt Q9UKW6-2 1-255).
T12 sequence: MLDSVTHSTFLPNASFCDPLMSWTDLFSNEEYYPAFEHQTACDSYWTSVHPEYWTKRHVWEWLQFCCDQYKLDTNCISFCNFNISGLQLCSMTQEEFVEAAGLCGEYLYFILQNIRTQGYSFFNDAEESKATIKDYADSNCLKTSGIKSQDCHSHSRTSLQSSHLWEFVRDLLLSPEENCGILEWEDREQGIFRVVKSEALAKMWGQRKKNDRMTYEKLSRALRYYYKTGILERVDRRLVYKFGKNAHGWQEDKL
Summed up:
as §1

The target in the next experiment is T13, ETV3 (Homo sapiens, UniProt P41162-2 1-143).
T13 sequence: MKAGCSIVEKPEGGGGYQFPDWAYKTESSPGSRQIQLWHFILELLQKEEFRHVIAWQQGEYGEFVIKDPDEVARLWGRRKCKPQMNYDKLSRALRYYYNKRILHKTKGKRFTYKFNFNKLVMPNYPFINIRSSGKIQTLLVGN
The method, boiled down: as §1

In a further experiment the target is ETV6 (Homo sapiens, UniProt P41212 1-452). The method, boiled down: as §1
Sequence of ETV6 (P41212 whole entry): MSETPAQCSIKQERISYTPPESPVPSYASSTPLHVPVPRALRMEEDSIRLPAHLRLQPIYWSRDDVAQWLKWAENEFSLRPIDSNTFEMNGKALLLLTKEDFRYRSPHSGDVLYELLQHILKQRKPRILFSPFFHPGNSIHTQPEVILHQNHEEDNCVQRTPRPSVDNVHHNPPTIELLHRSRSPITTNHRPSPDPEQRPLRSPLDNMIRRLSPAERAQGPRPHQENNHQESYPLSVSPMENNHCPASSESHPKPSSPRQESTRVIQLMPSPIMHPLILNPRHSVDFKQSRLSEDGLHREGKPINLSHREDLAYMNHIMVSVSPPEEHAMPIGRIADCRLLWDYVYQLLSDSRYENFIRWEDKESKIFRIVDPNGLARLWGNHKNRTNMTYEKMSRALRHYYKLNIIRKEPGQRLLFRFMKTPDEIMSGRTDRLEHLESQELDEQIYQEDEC

Sequence of ETV5 (P41161 whole entry): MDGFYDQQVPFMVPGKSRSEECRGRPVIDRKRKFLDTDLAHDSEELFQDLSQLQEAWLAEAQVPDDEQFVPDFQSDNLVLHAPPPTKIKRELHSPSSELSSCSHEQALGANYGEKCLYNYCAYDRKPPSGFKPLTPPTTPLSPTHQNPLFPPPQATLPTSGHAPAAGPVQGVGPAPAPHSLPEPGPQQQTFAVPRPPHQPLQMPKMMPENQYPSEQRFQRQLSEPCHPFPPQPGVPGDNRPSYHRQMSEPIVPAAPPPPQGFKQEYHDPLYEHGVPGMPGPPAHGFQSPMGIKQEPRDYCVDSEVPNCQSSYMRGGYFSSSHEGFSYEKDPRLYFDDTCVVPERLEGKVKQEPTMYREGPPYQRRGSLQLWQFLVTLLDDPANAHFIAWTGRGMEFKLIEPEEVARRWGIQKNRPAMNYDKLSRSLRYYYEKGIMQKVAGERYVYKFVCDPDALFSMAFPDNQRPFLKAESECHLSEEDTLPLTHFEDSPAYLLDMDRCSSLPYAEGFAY
Sequence of SPIB (Q01892 whole entry): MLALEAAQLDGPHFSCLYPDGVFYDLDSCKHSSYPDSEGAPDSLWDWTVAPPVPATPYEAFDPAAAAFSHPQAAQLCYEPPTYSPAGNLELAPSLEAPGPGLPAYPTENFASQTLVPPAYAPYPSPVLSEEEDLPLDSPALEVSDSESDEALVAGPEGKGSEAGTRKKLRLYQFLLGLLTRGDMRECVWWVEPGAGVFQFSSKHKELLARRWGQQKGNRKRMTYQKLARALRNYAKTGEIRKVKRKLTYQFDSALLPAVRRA
Sequence of ETV1 (P50549 whole entry): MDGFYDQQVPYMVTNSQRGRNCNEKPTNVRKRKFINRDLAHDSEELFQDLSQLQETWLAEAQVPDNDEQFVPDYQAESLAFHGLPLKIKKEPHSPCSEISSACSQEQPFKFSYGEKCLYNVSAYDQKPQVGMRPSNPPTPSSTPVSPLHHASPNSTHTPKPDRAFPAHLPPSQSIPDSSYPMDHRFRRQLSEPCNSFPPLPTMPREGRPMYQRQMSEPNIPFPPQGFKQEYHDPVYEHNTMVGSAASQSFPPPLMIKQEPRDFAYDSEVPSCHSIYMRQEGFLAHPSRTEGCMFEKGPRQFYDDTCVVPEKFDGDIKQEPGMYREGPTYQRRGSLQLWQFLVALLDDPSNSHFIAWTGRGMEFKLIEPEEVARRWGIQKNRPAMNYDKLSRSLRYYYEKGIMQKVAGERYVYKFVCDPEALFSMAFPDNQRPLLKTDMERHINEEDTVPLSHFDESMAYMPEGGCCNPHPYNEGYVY
Sequence of ELF4 (Q99607 whole entry): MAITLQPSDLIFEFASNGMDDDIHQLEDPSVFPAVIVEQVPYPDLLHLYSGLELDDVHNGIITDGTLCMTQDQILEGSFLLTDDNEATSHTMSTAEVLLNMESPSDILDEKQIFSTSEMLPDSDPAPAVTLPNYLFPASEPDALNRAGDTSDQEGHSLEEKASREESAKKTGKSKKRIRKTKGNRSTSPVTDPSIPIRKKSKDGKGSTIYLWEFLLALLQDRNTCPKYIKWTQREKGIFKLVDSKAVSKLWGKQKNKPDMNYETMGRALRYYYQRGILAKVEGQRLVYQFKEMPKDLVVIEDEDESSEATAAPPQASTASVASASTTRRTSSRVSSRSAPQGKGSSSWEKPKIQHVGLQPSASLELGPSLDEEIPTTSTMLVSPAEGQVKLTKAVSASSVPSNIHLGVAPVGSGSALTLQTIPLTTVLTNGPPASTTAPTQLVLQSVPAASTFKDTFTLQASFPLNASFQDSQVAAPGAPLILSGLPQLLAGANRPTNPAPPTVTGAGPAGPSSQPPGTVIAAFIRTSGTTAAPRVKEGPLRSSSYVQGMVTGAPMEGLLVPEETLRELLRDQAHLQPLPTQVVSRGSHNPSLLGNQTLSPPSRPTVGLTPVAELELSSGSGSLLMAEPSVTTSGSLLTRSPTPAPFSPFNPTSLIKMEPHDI

With CCACCT, the binding signal in the experiment with FLI1 was 1.16 fold enrichment (6-mer frequency, TF over GST control); with ELK1, 1.12 fold enrichment (6-mer frequency, TF over GST control); with GABPA, 1.1 fold enrichment (6-mer frequency, TF over GST control); with ERG it was 1.11 fold enrichment (6-mer frequency, TF over GST control); with ELF1 it was 1.15 fold enrichment (6-mer frequency, TF over GST control); with EHF it was 1.21 fold enrichment (6-mer frequency, TF over GST control). The binding signal in the experiment with SPI1 was 1.11 fold enrichment (6-mer frequency, TF over GST control); in the experiment with SPIB, 1.07 fold enrichment (6-mer frequency, TF over GST control); with ELK3, 1.06 fold enrichment (6-mer frequency, TF over GST control); with FEV, 1.17 fold enrichment (6-mer frequency, TF over GST control); with ETV5, 1.07 fold enrichment (6-mer frequency, TF over GST control); with SPIC it was 1.19 fold enrichment (6-mer frequency, TF over GST control). Moreover, the binding signal is 1.15 fold enrichment (6-mer frequency, TF over GST control) in the experiment with ELF4; 1.07 fold enrichment (6-mer frequency, TF over GST control) with ETV1; 1.13 fold enrichment (6-mer frequency, TF over GST control) in the experiment with ERF; 1.08 fold enrichment (6-mer frequency, TF over GST control) in the experiment with ETV3L; 1.1 fold enrichment (6-mer frequency, TF over GST control) in the experiment with ETS2; 1.09 fold enrichment (6-mer frequency, TF over GST control) with ELF5. Moreover, the binding signal was 1.08 fold enrichment (6-mer frequency, TF over GST control) with ETV3 and 1.06 fold enrichment (6-mer frequency, TF over GST control) with ETV6.
